# An excerpt weighted towards active compounds, which were near 1.1% of everything screened.
# GC-B act = GC-B (human) receptor activation. P20594. HEK293-GC-B cells, CNP EC30, cGMP TR-FRET; 0% at EC30 CNP, 100% saturating CNP. activation, % at 10 µM. 370,000 compounds, 0.11% hits;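 active means activation at 10 µM reaching about 35% in either raw or pattern-adjusted values, limit read from the data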
# Target sequence (P20594 whole entry, looked up): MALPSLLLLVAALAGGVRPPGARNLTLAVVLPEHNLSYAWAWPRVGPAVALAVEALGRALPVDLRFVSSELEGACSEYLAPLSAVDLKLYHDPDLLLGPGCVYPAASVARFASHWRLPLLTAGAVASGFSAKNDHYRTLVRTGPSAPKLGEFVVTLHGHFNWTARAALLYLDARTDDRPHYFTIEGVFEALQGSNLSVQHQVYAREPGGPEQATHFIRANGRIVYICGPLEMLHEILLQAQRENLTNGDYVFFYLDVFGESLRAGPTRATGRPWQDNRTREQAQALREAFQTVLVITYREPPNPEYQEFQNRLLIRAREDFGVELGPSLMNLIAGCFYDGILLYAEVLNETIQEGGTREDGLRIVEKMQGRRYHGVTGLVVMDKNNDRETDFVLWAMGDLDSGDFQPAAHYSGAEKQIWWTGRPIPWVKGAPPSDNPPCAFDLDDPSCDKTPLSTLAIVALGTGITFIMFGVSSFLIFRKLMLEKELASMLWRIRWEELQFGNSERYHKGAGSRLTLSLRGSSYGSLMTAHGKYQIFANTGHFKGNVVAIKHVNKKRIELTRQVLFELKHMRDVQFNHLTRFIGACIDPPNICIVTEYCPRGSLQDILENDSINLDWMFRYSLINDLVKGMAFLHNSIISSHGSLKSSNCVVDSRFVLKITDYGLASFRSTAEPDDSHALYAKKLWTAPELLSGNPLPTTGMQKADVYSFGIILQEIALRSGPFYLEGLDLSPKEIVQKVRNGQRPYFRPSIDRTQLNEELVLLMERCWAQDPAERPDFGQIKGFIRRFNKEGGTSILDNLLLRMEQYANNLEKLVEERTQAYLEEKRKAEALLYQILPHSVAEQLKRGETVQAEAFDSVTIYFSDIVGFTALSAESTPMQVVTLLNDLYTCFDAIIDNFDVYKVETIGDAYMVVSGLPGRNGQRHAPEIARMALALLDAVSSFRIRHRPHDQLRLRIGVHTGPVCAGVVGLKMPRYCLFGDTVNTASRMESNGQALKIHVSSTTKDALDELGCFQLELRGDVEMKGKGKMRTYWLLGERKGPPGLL
# NPR1 activator = GC-A (human) enzyme activation; P16066; HEK293 GC-A cells, cGMP TR-FRET, EC30 ANP; 0% at EC30 ANP, 100% saturating ANP; activation, % at 10 µM; 370,000 compounds, 0.14% hits; AID 1671463; in the data active means activation above about 40%
# aDG glyco up = increases alpha dystroglycan glycosylation. Pro5-aDG cells, alpha-DG glycosylation AlphaScreen (IIH6); 0% Pro5, 100% B10-LARGE cell signal. activation, % at 10 µM. 360,000 compounds, 0.22% hits. AID 624168;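 active means activation of at least 8% versus controls, or a plate z-score of at least 8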;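 further: Pro5 are CHO cells carrying HIG-tagged alpha-DG that lacks glycosylation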
# FAS TE block = inhibitors of human fatty acid synthase thioesterase domain; P49327; inhibition, % at 15 µM; 360,000 compounds, 0.67% hits; recombinant FAS-TE, OMFH fluorogenic substrate, fluorescence endpoint;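 active means compounds whose normalised, plate-corrected inhibition of enzyme fluorescence in the single-dose primary screen is 50% or more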;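 further: 0% = DMSO with enzyme and 100% = substrate without enzyme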
# FAS-TE conf = FAS thioesterase (human) inhibition, confirmation | 2,300 compounds, 45% hits | shares compounds with FAS TE block | AID 624325 | recombinant FAS-TE, OMFH fluorogenic substrate, fluorescence | inhibition, % at 15 µM;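 active means compounds inhibiting the enzyme by at least 50% at 15 µM in any one of the replicates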;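 further: 0% = enzyme with DMSO only and 100% = wells lacking enzyme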
# Active calls of the source: *; . = no result shown.
SMILES,GC-B act,NPR1 activator,aDG glyco up,FAS TE block,FAS-TE conf
COc1ccc(C(=O)C(C)N(C(=O)c2ccc(Cl)cc2Cl)N2C(=O)C3C4C=CC(C4)C3C2=O)cc1 (stereo not drawn),-8,-9,0,60*,9
C[C@H](CO)N1C[C@H](C)[C@@H](CN(C)C(=O)NC2CCCCC2)Oc2c(NC(=O)Nc3ccccc3)cccc2C1=O,1,-1,0,66*,77*
CC(C)c1ccc2[nH]c(O)c(N=NC(=O)c3cccc(S(=O)(=O)N4CCCCC4)c3)c2c1,1,1,2,58*,32
CN(C)S(=O)(=O)c1ccc(-c2csc(-c3cccnc3)n2)cc1,-3,-6,0,75*,78*
COCCNc1c2c(c(C#N)c3nc4ccccc4n13)CCCC2,5,6,0,1,.
COc1ccc(S(=O)(=O)N2CCN(C(=O)c3cccc(S(=O)(=O)N4CCCC4)c3)CC2)cc1,-3,-7,0,-2,.
CC(C)C[C@H](NC(=O)c1nc[nH]c1C(=O)NC1CCN(C(=O)OC(C)(C)C)CC1)C(=O)OCc1ccccc1,12,0,0,58*,61*
COc1ccc(S[C@]2(C(=O)N3CCCC3)CC(=O)N(C(=O)CCc3ccccc3)[C@@H]2c2ccc(OC)cc2)cc1,-7,0,.,.,.
COCCCNC(=O)c1cc(Nc2ccc(OC)cc2OC)nc2ccccc12,-3,5,0,-7,.
Cc1ccc(-n2[nH]c(C)c(/C=N/Nc3ccc([N+](=O)[O-])cc3[N+](=O)[O-])c2=O)cc1,-2,-6,0,55*,55*
O=C(Nc1nc2ccc(Oc3ccccc3)cc2s1)c1cc([N+](=O)[O-])ccc1N1CCOCC1,-3,0,0,27,.
C#CCNC(=O)C[C@H]1C(=O)N(CCCOC)C2=CCCCC[C@]21C(=O)OC,2,3,.,.,.
COc1ccc(-c2ccc3c(n2)CCCN3S(=O)(=O)c2ccc(C(F)(F)F)cc2)cc1,4,0,.,.,.
Cc1cccc(CNc2ncc(-c3cccc([N+](=O)[O-])c3)n2C)c1,-2,-6,0,18,.
C[C@H]1[C@H](N(Cc2ccccc2)Cc2ccccc2)CC[C@@]23CCCN2C(=O)CCC[C@@H]13,-3,-2,.,.,.
C[C@@H]1COc2cc(N3CCCC3)ccc2S(=O)(=O)N1C,6,5,.,.,.
CC(C)(C)c1ccc(C#C[C@@H]2C=C[C@@H](O)[C@@H](CO)O2)cc1,7,1,.,.,.
O=C(NCCOc1ccccc1)c1cc([N+](=O)[O-])ccc1N1CCOCC1,4,1,0,57*,30
COC(=O)C1=C(C)N(Cc2ccccc2C(F)(F)F)C(=NCc2cc(OC)c(OC)c(OC)c2)NC1c1cccc(F)c1 (stereo not drawn),-11,-16,.,.,.
O=C1/C(=C/c2ccc(O)c([N+](=O)[O-])c2)SC(=S)N1Cc1ccccc1,0,9,0,86*,11
COc1ccc(Cn2cc(CN3[C@@H](C)COc4cc(Br)ccc4S3(=O)=O)nn2)cc1,5,1,.,.,.
COC(=O)C/C=C/[C@H](C)[C@@H](NC(=O)C(F)(F)F)c1ccccc1Br,-10,3,.,.,.
C(/C=C\c1ccco1)=NN1CCN(Cc2cccc3ccccc23)CC1,-12,-4,.,.,.
Cc1ccc(S(=O)(=O)N2C[C@H]3[C@H]4C(=O)N(c5ccccc5)C(=O)[C@H]4CC(=O)[C@H]3[C@@H]2c2cccc3ccccc23)cc1,3,2,0,84*,46*
CCOC1=C2CN(S(=O)(=O)c3ccc(C)cc3)[C@H](c3ccccc3)C[C@@H]2N(S(C)(=O)=O)[C@H](c2ccccc2)C1,1,0,0,48,.
SMILES,GC-B act,NPR1 activator,aDG glyco up,FAS TE block,FAS-TE conf
Cc1ccc(OCC(=O)NCCC2=CCCCC2)cc1,5,-3,0,-1,.
CCn1c(C)cc(/C=C2/NC(=O)N(Cc3ccccc3F)C2=O)c1C,18,15,0,8,.
Cc1cccc(NC(=S)N=Nc2c(O)n(C)c3ccc(S(=O)(=O)N4CCOCC4)cc23)c1,-3,-4,1,59*,24
Cc1c(OCC(=O)NC(Cc2ccc(Cl)cc2)C(=O)O)ccc2c(-c3ccccc3)cc(=O)oc12 (stereo not drawn),4,2,0,55*,62*
CN(C(=O)[C@H]1O[C@@H](n2cnc3c(=O)[nH]c(N)nc32)[C@H](O)[C@@H]1O)C1CCCCC1,3,6,.,.,.
CCOC1=C2[C@H](c3cccs3)N(S(=O)(=O)c3ccc(C)cc3)C[C@H]2n2c(=O)n(-c3ccccc3)c(=O)n2C1,-7,-5,0,73*,30
Cc1ccc(NC(=O)CCNS(=O)(=O)c2cc(Br)cnc2N)cc1Cl,-10,-10,0,63*,44*
C[C@H]1[C@@H]2C[C@@]3(O[C@H](c4ccc(C(F)(F)F)cc4)N=C3C[C@@H]1c1ccccc1)N(Cc1ccncc1)C2=O,-3,3,.,.,.
O=C(Nn1c(C2CCCCC2)nc2ccccc2c1=O)c1ccc([N+](=O)[O-])cc1Cl,6,0,0,62*,43*
CCCCOc1ccc(C(=O)N/C(=C\c2ccc([N+](=O)[O-])cc2)C(=O)OCc2ccco2)cc1,0,-3,0,60*,40
O=C(/C=C(\Nc1cccc(Cl)c1F)c1ccccc1)c1ccccc1,-1,-1,.,.,.
COC(=O)C[C@H]1CC[C@@H]2[C@H](COc3ccc(NC(=O)c4ccccc4OC)cc3C(=O)N2C)O1,1,1,.,.,.
COCCCNC(=O)C[C@H]1C[C@@]2(C(=O)OC)C(=C[C@H](C(C)(C)C)O[C@@H]2C)N(Cc2ccco2)C1=O,-8,-12,.,.,.
CC[C@]12c3[nH]c4ccccc4c3CCN1C(=O)C(CC(=O)NCCN1CCOCC1)C[C@@H]2C(=O)N1CCN(C(=O)c2ccco2)CC1 (stereo partly drawn),-2,1,0,-4,.
O=C1[C@H]2[C@@H](c3ccc(F)cc3)N3C(=O)N(c4cccc(Br)c4)C(=O)[C@@]3(Cc3ccccc3)[C@H]2C(=O)N1C1CCCCC1,-6,-13,1,80*,35
CC(C)N1CCN(c2ccc(OC[C@H]3CO[C@](Cn4cncn4)(c4ccc(Cl)cc4Cl)O3)cc2)CC1,0,1,6,1,.
O=C(COC(=O)c1cc([N+](=O)[O-])ccc1N1CCOCC1)Nc1c(Cl)cccc1C(F)(F)F,-1,-1,0,65*,62*
COC(=O)[C@]12C[C@H](CC(=O)N3CCCC3)C(=O)N(Cc3ccco3)C1=C[C@H](C(C)C)O[C@@H]2C1CC1,-6,-3,.,.,.
CCCCOc1ccc(C(=O)n2ccc3ccc(-c4ccc5ccn(Cc6cccc(C(=O)OC)c6)c5c4)cc32)cc1,-12,-8,.,.,.
CC(COc1ccc(Br)cc1)CN1CCC(C(O)(c2ccccc2)c2ccccc2)CC1 (stereo not drawn),-3,-15,.,.,.
CC(C)C[C@H](NC(=O)c1ccc(Cl)c(Cl)c1)C(=O)N1CCC[C@H]1C(=O)NCc1ccccc1,8,-3,.,.,.
COc1ccc(NC(=O)c2ccc3ccccc3n2)cc1S(=O)(=O)Nc1ccccc1Cl,6,0,0,64*,13
C=CCn1c(COc2ccc(C)cc2)nnc1SCC(=O)c1ccc(-c2ccccc2)cc1,-2,-4,.,.,.
